S2 tox: viability counter-screen for ATXN expression inhibitors; S2 cells (HEK-293 line with an ATXN2-luciferase reporter) viability, CellTiter-Fluor protease fluorescence, 24 h; actives 0.49% (n = 400,000); Potency, µM (top dose mostly 56.7 µM), actives largely listed as cytotoxic; note: potency is the fitted concentration of half-maximal effect; nearly all actives have a fitted effect of over 40% in size
HepG2 viability: HepG2 cytotoxicity, counter-screen for TGF-b inhibitors. actives 0.76% (n = 410,000). AID 588856. Potency, µM (doses to about 46.1 µM), inactives show at the top dose activity change, negative = cytotoxicity, hits mostly cytotoxic. HepG2 CAGA-GFP viability, ATP luminescence, 18 h; note: potency is the fitted concentration of half-maximal effect
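CellTiter-Glo luminescence gave cytotoxicity after 18 hours at 37 degrees C. The cells were HepG2 CAGA-GFP in 1% FBS DMEM, stimulated with 500 pg/mL TGF-beta after compound addition. %Activity was normalised to no-cell wells (complete cell-killing) and DMSO (no toxicity), and curves were fitted and classified.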
TGFb inhibitor: blocks TGF-b signaling | HepG2 CAGA-GFP TGF-b/SMAD3 reporter, GFP fluorescence, 18 h; TGF-beta stimulated, 500 pg/mL final | Potency, µM (highest dose often 46.1 µM), inactives show at the highest dose activity, negative = inhibition, most hits filed as inhibitors | actives 1.2% (n = 410,000) | AID 588855; note: potency is the fitted concentration of half-maximal effect; % is set by controls: 0 for no effect and ±100 for the full control effect; nearly all actives have a fitted effect of over 65% in size
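HEPG2 CAGA-GFP cells (1000/well, DMEM with 1% FBS) were pre-incubated 2 h at 37 degrees C, given compound by pin tool, then stimulated with TGF-beta at 500 pg/mL final for 18 h before per-cell GFP fluorescence imaging.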
ATXN2 expr inh: ATXN2 expression inhibition; AID 1745845; HEK-293 ATXN2-luciferase reporter, luminescence, 24 h; actives 0.72% (n = 360,000); Potency, µM (highest dose often 57 µM), inactives show at the top dose activity change, negative = inhibition, most hits filed as inhibitors; note: potency is the fitted concentration of half-maximal effect; % is set by controls: 0 for no effect and ±100 for the full control effect; nearly all actives have a fitted effect of over 55% in size
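qHTS (up to 57 uM final) was run with 24 h compound exposure of reporter cells at 37 °C. Each well was multiplexed: SteadyGlo luminescence measured ATXN2-luciferase expression after a fluorogenic Gly-Phe-AFC viability readout (25 uM final).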
D3 ag: activates the human D3 dopamine receptor | max activation, % | P35462 | D3R DiscoveRx beta-arrestin cells, luminescence, 90 min | AID 652048 | actives 0.58% (n = 410,000); in the data active = max activation above about 30%; note: 0% is about no effect
Target sequence (P35462 whole entry, looked up): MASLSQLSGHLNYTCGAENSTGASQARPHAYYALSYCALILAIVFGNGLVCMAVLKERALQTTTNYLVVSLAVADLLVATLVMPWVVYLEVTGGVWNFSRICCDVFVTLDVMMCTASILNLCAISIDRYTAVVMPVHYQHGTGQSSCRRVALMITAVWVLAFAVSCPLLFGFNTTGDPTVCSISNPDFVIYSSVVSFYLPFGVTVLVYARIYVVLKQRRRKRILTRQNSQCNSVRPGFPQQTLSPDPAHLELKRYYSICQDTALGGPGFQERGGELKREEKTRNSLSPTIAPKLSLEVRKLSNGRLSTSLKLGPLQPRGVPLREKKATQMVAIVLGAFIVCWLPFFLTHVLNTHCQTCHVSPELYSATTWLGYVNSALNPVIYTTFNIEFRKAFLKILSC
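Cells at 1500/well, incubated overnight, then treated with pinned compounds (dopamine as control) for 90 min at 37 degrees C. DiscoveRx reagent added for 30 - 60 minutes at room temperature; luminescence read.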
DRD3 antagonist: antagonists of human D3 dopamine receptor | max response, negative = inhibition, % | actives 2.5% (n = 360,000) | D3R cells, DiscoveRx beta-arrestin luminescence, antagonist mode; active compounds read low | AID 652054 | P35462; in the data active = max response below about -50%; inconclusive = no clear call, values can overlap the other calls; note: % is set by controls: 0 for no effect and ±100 for the full control effect
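Cells expressing the human receptor were seeded at 1500 cells/well, incubated overnight at 37 degrees C in 5% CO2, then exposed to library compounds with dopamine controls for 90 minutes at 37 degrees C before luminescent detection.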
* hit, by the source's call; i = inactive; u = inconclusive; x = no result shown; ! = a repeat was not active. Hits are enriched below; roughly 4.7% of the tested compounds scored in any of these assays. Unless noted, calls come from the whole dose curve; as a rule, active = well fitted curve in the direction sought with a large enough effect; inconclusive = small, poorly fitted or top-dose-only effect, or another doubt; inactive = no such curve, though single readings can be large; an effect the other way counts as inactive or inconclusive.

SMILES	S2 tox	HepG2 viability	TGFb inhibitor	ATXN2 expr inh	D3 ag	DRD3 antagonist
Cc1ccc(NC(=S)NC(NC(=O)c2ccccc2C)C(Cl)(Cl)Cl)c(C)c1 (centres undefined)	i	-31.0%	22.4µM*	1.3%	-5.6	7.8
Clc1ccc(SCCOCCN2CCCCC2)cc1	i	-46.2%	-24.7%	-15.5%	-14.0	-79.8*
CN1CCN(CCOCCOc2c(Cl)cc(Cl)cc2Cl)CC1	x	3.8%	2.7%	-5.4%	-44.8	u
COc1ccccc1CNC(=O)[C@H](C)NC(=O)C1CCN(C(=O)[C@@H](N)C(C)C)CC1	i	2.4%	-1.9%	1.8%	38.0*	-4.9
CC(=O)c1cc(NC(=O)c2ccc(Cl)cc2)c(=O)oc1/C=C/N(C)C	i	-12.1%	51.7%	0.9%	-3.6	-71.8*
CCN(CC)C(=O)[C@H]1C[C@H](CC(=O)NCc2cccc(C(F)(F)F)c2)C(=O)N2CCc3c([nH]c4cc(CCC(=O)N(C)C)ccc34)[C@]12C	u	-2.8%	-24.1%	-2.5%	0.9	33.6
CCSc1ncc(Cl)c(C(=O)Nc2ccc(S(=O)(=O)N3CCCCC3CC)cc2)n1 (centres undefined)	i	-17.1%	-17.8%	-9.4%	-17.4	x
O=C(NCc1ccco1)c1cc([N+](=O)[O-])ccc1N1CCCCC1	u	-0.1%	5.0%	-8.4%	-2.1	-2.2
N#C/C(=C\c1ccc(O)c([N+](=O)[O-])c1)c1nc2ccccc2s1	u	-31.8%	12.6µM*	-30.7%	-17.9	-13.1
COc1ccc(CCNC(c2ccc(F)cc2)c2nnc(-c3ccccc3Cl)o2)cc1OC (centres undefined)	u	-19.8%	17.8µM*	-32.9%	4.7	x
Cc1c([N+](=O)[O-])cnc2ccccc12	x	-65.7%	-22.6%	x	x	x
O=C(CCN1CCC(c2ccccc2)C1)c1ccccc1 (centres undefined)	i	-2.6%	u	1.3%	-27.2	u
C1=Nc2ccccc2/C1=C/c1c[nH]c2ccccc12	x	0.3%	-14.3%	x	x	x
CCC(O)c1cnc(OCc2ccccc2)nc1OCc1ccccc1 (centres undefined)	i	14.1µM*	u	x	-3.3	-17.2
C(=C\c1nc2ccccc2nc1/C=C/c1ccc2c(c1)OCO2)/c1ccc2c(c1)OCO2	x	-2.1%	19.9%	x	x	x
CCc1ccccc1NC(=O)Cn1cc(S(=O)(=O)N2CCCC2)c(S(=O)(=O)N2CCCC2)c1	i	-0.6%	-15.1%	12.3%	3.0	x
COc1ccc(CN2CC[C@H]3C=CC[C@@H](C(=O)NCc4cccnc4)[C@H]3C2=O)cc1OC	x	16.5%	-0.3%	x	x	x
Cc1cccc(/C=C/c2onc(C)c2[N+](=O)[O-])n1	17.8µM*	-166.5%	0.0%	u	-3.6	u
COc1ccc(C(C[N+](=O)[O-])c2c(-c3ccccc3)cc3ccccn23)c(OC)c1 (centres undefined)	i	11.2µM*	10µM*	0.2%	-15.2	-17.3
O=C(Nc1ccccc1C(=O)N/N=C/c1ccco1)c1ccc(F)cc1	i	12.6µM*	u	-9.3%	-10.8	-16.7
O=C(Nc1cccc(Cl)c1)N1CC2CCCN2c2ccccc21 (centres undefined)	i	-15.1%	-25.6%	-14.5%	-6.1	x
Cc1ccnc(SCc2ccc([N+](=O)[O-])cc2)n1	i	-10.3%	8.1%	25.2%	-4.5	-57.4*
Cc1ccc(C)c(NC(=O)Cn2nc(C)c3nn(-c4ccc(Cl)cc4)c(C)c3c2=O)c1	x	-0.3%	-18.8%	x	10.3	x
Cn1c(=O)c(F)c(Nc2ccc(I)cc2F)c2c(=O)n(C[C@@H](O)CO)cnc21	x	x	x	-11.3%	x	x
Cc1cccc(-c2nc(SCC(=O)Nc3ccc4c(c3)OCO4)c(-c3ccccc3)[nH]2)c1	u	-22.3%	12.6µM*	u	-0.3	x
SMILES	S2 tox	HepG2 viability	TGFb inhibitor	ATXN2 expr inh	D3 ag	DRD3 antagonist
O=C1CC(c2cccc(Cl)c2)c2cc3c(cc2N1)CCC3 (centres undefined)	u	-52.8%	10µM*	u	1.5	-9.3
c1ccc(-c2ccccc2OCCOCCN2CCc3ccccc3C2)cc1	i	-35.8%	u	-13.3%	-24.8	-92.7*
CCCCCCc1cc2cc(S(=O)(=O)c3ccc(F)cc3)c(=O)oc2cc1O	x	-42.9%	-14.8%	u	48.8*	11.6
COc1ccc(S(=O)(=O)N(C)c2ccc(C(=O)N3CCCCC3)cc2)cc1	i	-27.2%	-10.8%	-16.6%	37.7*	23.2
CCn1c2ccccc2c2cc(/C=N/NC(=O)c3ccncc3)ccc21	u	-33.5%	8.91µM*	u	-3.3	-8.3
CCCCCCn1c(=O)c(-c2ccccc2)c(O)c2ccccc21	i	21.1%	30.3%	-0.9%	2.4	u
FC(F)(F)c1cccc(NC(=S)N(CCCN2CCCC2)Cc2cccn2Cc2ccc(Cl)cc2)c1	28.2µM*	12.6µM*	u	15.8µM*	-19.5	u
Cc1ccc(NC(=O)C[n+]2ccn(C3=C([O-])c4ccccc4C3=O)c2)cc1	i	-3.9%	-10.7%	-31.4%	-7.8	-0.1
Fc1ccc(F)c(CN2CCN(c3ncccn3)CC2)c1	i	0.5%	-5.6%	5.2%	30.9*	12.5
COc1ccc(N2CCN(C(CNS(=O)(=O)c3ccc(OC)c(C)c3)c3ccco3)CC2)cc1 (centres undefined)	x	-0.4%	-28.0%	x	2.3	x
O=C1CCSc2ccc(S(=O)(=O)Nc3cccc(C(F)(F)F)c3)cc2N1	i	-24.8%	-1.1%	-11.1%	-2.3	x
CCOc1ccc(NC(=O)c2nc(S(=O)(=O)Cc3ccc(C)cc3)ncc2Cl)cc1	x	12.6µM*	u	x	x	x
Cc1ccc(S(=O)(=O)Nc2cc3c(cc2Cl)n(C)c(=O)c(=O)n3C)cc1	i	-37.0%	-23.2%	8.8%	4.6	x
CCN(CC)C(=O)[C@H]1CC(CC(=O)NCCC2=CCCCC2)C(=O)N2CCc3c([nH]c4ccc(OC)cc34)[C@]12C (some centres undefined)	i	4.7%	u	-7.6%	41.0*	0.0
NC(=NCCCCCCN=C(N)/N=C(\N)Nc1ccc(Cl)cc1)/N=C(\N)Nc1ccc(Cl)cc1	31.6µM*!	-28.3%	u	20µM*!	-60.4	-51.4*!
CCNc1ccc(Br)cc(C(=O)/C=C/c2ccc(Cl)cc2Cl)c1=O	u	-68.5%	-3.1%	31.6µM*	-4.1	-77.5*
OCCN1CCN(CCOc2ccccc2-c2ccccc2)CC1	i	-2.3%	-22.9%	-3.9%	-23.9	-84.5*
Cc1ccsc1CCN1C(=O)N(c2ccccc2)C(=O)C1CC(=O)Nc1ccc(Cl)cc1 (centres undefined)	u	-31.8%	u	u	-2.2	x
Cc1ccc(N=C2C(=S)N(c3ccc(C)cc3)C(=N)N2/N=C/c2ccc(Cl)cc2)cc1	u	-10.1%	0.2%	48.3%	-0.1	-50.9*
OC(C1=CC(=Cc2ccncc2)c2ccccc21)c1ccncc1 (centres undefined)	i	-3.6%	-5.2%	23.1%	8.9	2.0
COc1ccccc1-c1cc(C(F)(F)F)nc(S(=O)(=O)CCCC(=O)O)n1	u	-45.9%	17.8µM*	u	-24.7	-23.3
Cc1ccc(-c2cc(C(=O)NCCc3ccccc3)c3ccccc3n2)cc1C	i	-21.3%	-18.5%	16.4%	7.2	x
CC(C)(C)OC(=O)CC[C@@H](C(=O)NCCCCCCCCCCC(=O)N1CCN(C(=O)OC(C)(C)C)CC1)n1cc(CCCCCNC(=O)OC(C)(C)C)nn1	i	-18.6%	-20.2%	7.8%	-17.9	5.0
CC(C)c1ccc(Nc2sc(C(=O)c3ccccc3)c(N)c2S(=O)(=O)c2ccccc2)cc1	u	-1.6%	-1.8%	15.3%	0.0	x

Compound activity as filed in PubChem.
